From PubChem BioAssay AID1918 (Vanderbilt High Throughput Screening Facility, 2009)
Screen size: about 130,000 compounds; about 2,500 (1.9%) were called active. The sample as a whole holds a higher share of actives than the screen did. A number with no mark means an inactive call.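 The calls were made as follows: active = signal ratio slope over the read window, or its plate-corrected B-score, at least 3 SD from the plate mean, either direction; inactive = the rest.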

molecular target: ATP-sensitive inward rectifier potassium channel 1 (Homo sapiens) (UniProt P48048); assay: ROMK potassium channel modulators, primary screen, cell-based, thallium flux, MLSMR library (AID 1918); details: Tet-inducible ROMK, thallium flux fluorescence; at 10 µM; actives lie on both sides;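 also: B-score of the F/F0 ratio slope over 7 to 12 s after thallium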
Sequence (P48048 whole entry, looked up): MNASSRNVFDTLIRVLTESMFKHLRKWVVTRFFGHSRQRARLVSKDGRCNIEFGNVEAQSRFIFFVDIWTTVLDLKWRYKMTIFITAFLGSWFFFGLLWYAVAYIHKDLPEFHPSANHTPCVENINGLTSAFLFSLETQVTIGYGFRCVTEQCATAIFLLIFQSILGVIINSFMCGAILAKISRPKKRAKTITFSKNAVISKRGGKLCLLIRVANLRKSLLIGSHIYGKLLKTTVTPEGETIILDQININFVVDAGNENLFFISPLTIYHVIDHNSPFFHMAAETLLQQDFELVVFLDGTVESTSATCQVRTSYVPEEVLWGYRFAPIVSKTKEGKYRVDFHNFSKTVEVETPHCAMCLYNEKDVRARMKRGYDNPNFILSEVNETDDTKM

Compound	B-score
CCn1cc(C(=O)Nc2cc(C)ccc2C)c(=O)c2ccc(C)nc21	0.0033
COc1ccc(-c2[nH]ncc2CN(C)Cc2cccnc2)c(F)c1	0.572
CCCCCCCCCCOC(=O)C[N+](C)(C)CC1CCCCC1O (centres undefined)	-1.79 (active)
Cc1cccc(NC(=O)c2ccc3nsnc3c2)c1C	0.488
COc1ccc(CCNC(=O)CSc2nnc(CNC(=O)c3cccs3)o2)cc1OC	-0.208
COc1ccc(-c2[nH]ncc2CN(C)Cc2c(C)n[nH]c2C)c(OC)c1	1.28 (active)
O=C1[C@@H]2C(c3cccnc3)=NO[C@@H]2C(=O)N1c1ccc(Cl)cc1Cl	0.0407
COc1ccc(/C=N/NC(=O)C(C)N(c2ccc(OC)cc2)S(C)(=O)=O)cc1 (centres undefined)	-0.0127
COc1ccc(/C=N/S(=O)(=O)c2ccccc2)cc1OC	-0.975
CN(C)/C=C(/C(=O)c1ccccc1Cl)S(C)(=O)=O	0.383
C=C(C)C1CC=C(C)/C(=N/NC(=O)CCCNc2cccc(C)c2)C1 (centres undefined)	1.1
CCc1cc2c(=O)c(-c3ccc(F)cc3)c(C(F)(F)F)oc2cc1OCC(=O)O	-0.413
CC(=O)Nc1nc2ccccc2n1Cc1ccc(C)cc1	-0.122
CNC(=S)NNC(=O)c1cccn(Cc2ccccc2)c1=O	0.643
CCOC(=O)Cc1csc(NC(NC(=O)OCC)(C(F)(F)F)C(F)(F)F)n1	1.5
CCCCCCCNc1nc(Cl)nc(NCCO)n1	-0.271
CC(C)C(c1nnnn1Cc1ccccc1)N1CCC(C(N)=O)CC1 (centres undefined)	0.519
S=C(c1ccc(-c2ccccc2)o1)N1CCCCC1	-1.97
CCc1ccc(-n2c(=S)sc3c(=O)n(-c4ccccc4OC)c(=S)[nH]c32)cc1	0.222
Cc1cc(/C=C2/C(=N)N3C(=NC2=O)SN=C3S(C)(=O)=O)c(C)n1-c1ccccc1	1.2 (active)
CCOC(=O)c1sc(NC(=O)COc2ncnc3ccccc23)c(C(=O)OCC)c1C	0.196
CCc1nnc(NC(=O)Cc2cccs2)s1	0.627
COC(=O)COc1cccc2c(=O)n(CC(=O)NCc3ccccc3)ccc12	2.99 (active)
CC(C(=O)NC1CCCC1)N(c1ccc(Oc2ccccc2)cc1)S(C)(=O)=O (centres undefined)	-3.71 (active)

Compound	B-score
O=C(CCC1CCCN(C(=O)Cc2ccc(F)cc2)C1)N1CCN(c2ccccn2)CC1 (centres undefined)	2.32
CN1CCN(c2ccc(S(=O)(=O)N3CCCCC3)cc2NC(=O)Cc2ccccc2F)CC1	-4.06 (active)
CCOC(=O)Cc1csc(NC(=O)CSc2nnc(-c3cccnc3)n2Cc2ccco2)n1	0.0388
O=C1C(=O)N(c2ccccc2)c2ccccc21	3.08 (active)
COc1cc2c(cc1OC)C(C(C)C)=NC(C)(C)C2	-0.0102
O=C1c2ccccc2C(=O)N1c1ccccc1S(=O)C(F)(F)F (centres undefined)	-0.708
COc1ccc(Br)cc1/C=N/NC(=O)c1cccc(S(=O)(=O)N2CCOCC2)c1	-0.0649
COc1ccc(/C=C/C(=O)N2CCCC2)cc1OC	1.08
O=c1c2cc3c(=O)n(CC4CCCO4)c(=O)c3cc2c(=O)n1CC1CCCO1 (centres undefined)	1.28
O=c1[nH]c(N2CCN(Cc3ccc4c(c3)OCO4)CC2)nc2c1CCCC2	-1.42
CC(=O)Nc1ccc(OCCC[n+]2cccc(C(=O)[O-])c2)cc1	0.158
Cc1nn(CC(=O)Nc2ccc3c(c2)OCO3)c(C)c1[N+](=O)[O-]	0.634
O=C(Nc1ccccc1Cl)c1ccc2nsnc2c1	-0.621
Cc1cccc2cc(C#N)c(N3CCCC3)nc12	-0.0822
CCC(CC)c1nnc(NC(=O)c2nn(C)c(=O)c3ccccc23)s1	-0.146
O=C(CN1CCC(O)(c2ccccc2)CC1)Nc1ccc2c(c1)OCCO2	0.414
N/C(=N\OC(=O)CCc1ccccc1)c1cccnc1	0.92
Cn1nc(C(F)(F)F)c2cc(C(=O)N3CCOCC3)sc21	1.3
Cc1ccc(N2C(=O)C3CC3C2=O)cc1 (centres undefined)	1.41 (active)
Oc1c(C=Nc2cccc3nsnc23)ccc2ccccc12	-0.773
CCOC(=O)C1CCCN(C(=O)COc2ccc(N(C)S(=O)(=O)c3ccc(C)cc3)cc2)C1 (centres undefined)	0.882
Cc1noc(C)c1C(=O)OCC(=O)/C=C1\N(C)c2ccccc2C1(C)C	-0.053
CCOc1ccccc1N1CCN(C(=O)COc2ccc3c(C)cc(=O)oc3c2)CC1	0.824
NC(=O)C1CCN(C(=O)COc2cccc3cccnc23)CC1	0.124

Compound	B-score
CCN1CCC2(CCN(Cc3cn[nH]c3-c3ccc(OC)c(F)c3)C2)C1 (centres undefined)	0.101
Cc1cc(C)c2[nH]c(=O)c(C(c3nnnn3Cc3ccc4c(c3)OCO4)N3CCCC3)cc2c1 (centres undefined)	-1.8
Oc1ccc2ccccc2c1N=Nc1nccs1	2.22 (active)
COC(=O)c1ccc(NCC(=O)N2CCCCCC2)cc1	-0.512
O=C(/C=C/c1ccc(N2CCOCC2)cc1)c1ccccc1	-3.77 (active)
CCOC(=O)C(C)Oc1cccc2c(=O)n(CC(=O)NCCc3ccc(OC)c(OC)c3)ccc12 (centres undefined)	-0.831
CCOC(=O)Cc1csc(SCC(=O)NC(C)C23CC4CC(CC(C4)C2)C3)n1 (centres undefined)	-3.3 (active)
O=C1c2cccc3c([N+](=O)[O-])ccc(c23)C(=O)N1CC1CCCO1 (centres undefined)	-2.58 (active)
c1ccc(C2c3[nH]c4ccccc4c3CCN2Cc2cccn2-c2cccnc2)nc1 (centres undefined)	-0.00648
CN(C)c1ccc(/C=C/C(=O)c2ccc(C(C)(C)C)cc2)cc1[N+](=O)[O-]	-0.617
CSc1cccc(NC(=S)N(C(C)C)C(C)c2ccccn2)c1 (centres undefined)	-0.872
Fc1ccc2[nH]c3c(N4CCSCC4)ncnc3c2c1	-5.22 (active)
COc1ccc(Br)cc1C(=O)Nc1cccc(C)c1C	-2.34 (active)
Cc1ccnc(SCC(N)=O)n1	0.191
CN(C)/C=C/C(=O)c1cnc2sccn2c1=O	-0.835
Cc1ccnc(NC(=O)CCC(=O)N(CC(=O)NCc2ccccc2)Cc2ccco2)c1	-0.274
COc1cccc2c(N/N=C/c3ccco3)cc(C)nc12	-0.776
COc1ccc(CC(NC(C)=O)C(=O)NC2CCN(C(=O)c3ccc(OC)c(OC)c3)CC2)cc1OC (centres undefined)	-0.592
COc1ccccc1-n1c(C)nc2cc(C(=O)NCc3ccc4c(c3)OCO4)ccc21	2.52 (active)
COC(=O)c1ccccc1NC(=O)C1CC(=O)N(c2ccc(OC)cc2)C1 (centres undefined)	0.403
CC(=O)NC(Cc1ccc(F)c(F)c1)C(=O)NC1CCN(C(=O)c2ccc(C)cc2)CC1 (centres undefined)	-0.484
C/C(=N\Nc1nc(N2CCOCC2)nc(N2CCOCC2)n1)c1ccc([N+](=O)[O-])cc1	0.473
O=c1[nH]n2c(-c3ccccc3)nc(O)c2c2ccccc12	2.45
CC1=C/C(=N\S(=O)(=O)c2ccccc2)C(C(C)C)=CC1=O	-2.34

Compound	B-score
CCSc1sc(CC)cc1C=O	4.04 (active)
COc1ccc(-c2nc(CN3CCN(c4ncccn4)CC3)c(C)o2)cc1C	-0.768
Cc1cc(/C=N/NC(=O)c2cccnc2)c(C)n1CC(C)C	1.51
Cc1cc2cc(CN(Cc3cccs3)Cc3nnnn3CC3CCCO3)c(=O)[nH]c2cc1C (centres undefined)	-5.43 (active)
O=C(O)c1ccccc1C(=O)Nc1ccccc1[N+](=O)[O-]	-0.117
O=C(/C=C/c1ccccc1[N+](=O)[O-])OC1CCCCC1=O (centres undefined)	0.69
COc1ccc(CC(=O)N[C@@H](CCSC)c2nc3ccccc3[nH]2)cc1	-1.58
Cc1ccc(C)c(-n2cc(CN3CCN(C(=O)c4ncn[nH]4)CC3)c(-c3ccccc3)n2)c1	-0.754
Cc1[nH]c2ccccc2c1/C=C(/C#N)C(=O)NC(C)C	0.27
C=CCNC(=O)COC(=O)CNC(=O)c1cc(Cl)cc([N+](=O)[O-])c1	0.319
N#Cc1c(-c2ccc(Cl)cc2)c2c([nH]c1=S)CCCC2	-0.344
Cc1ccc(-c2csc(NC(=O)c3cnccn3)n2)cc1C	1.18
CCC(C(=O)Nc1ccc(C(C)C)cc1)c1ccccc1 (centres undefined)	-0.192
COc1cc(NC(=O)COc2ccccc2Cl)ccc1NC(=O)C(C)C	-0.0152
O=C(NNC(=O)C1C2CCC(C2)C1C(=O)O)c1ccc(Cl)cc1 (centres undefined)	-0.0201
O=C(NCc1ccc(Cl)cc1)NCc1ccc(Cl)cc1	-0.951
CSc1ccccc1NC(=O)CN(C)CC(=O)Nc1ccc(Cl)cc1[N+](=O)[O-]	-1.12
CCOC(=O)c1ccc(-c2ccc(C(=O)Nc3cccnc3)o2)cc1	0.149
CN(C)CCCN(Cc1cc2cc3c(cc2[nH]c1=O)OCCO3)C(=O)NC1CCCCC1	0.033
O=C(NC1CCCC1)C(c1ccccn1)N(C(=O)c1csnn1)C1CCCC1 (centres undefined)	0.761
Cc1nc2ccccc2cc1C(=O)N/N=C/c1ccc([N+](=O)[O-])cc1	-0.145
C/C(=N\NC(=O)CSc1nc2ccccc2c(=O)n1-c1ccccc1C)c1cccs1	0.111
